Laboratory results taken from PubChem BioAssay AID463187 (University of Pittsburgh Molecular Library Screening Center, 2010).
In all, about 220,000 compounds went through this assay and about 1,500 (0.68%) were called active. Shown is part of a subset that was picked to be rich in actives. Unmarked numbers belong to inactive results.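 The calls were made as follows: active = Hck-Nef kinase inhibition above about 50% (limit read from the data); inactive = inhibition below that limit.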

biological target: Tyrosine-protein kinase HCK (Homo sapiens) (UniProt P08631); assay: Hck:Nef complex kinase activity blockers – biochemical, Z-Lyte FRET, 384-well, Hck-YEEI, primary screen (AID 463187); settings: Recombinant Hck-YEEI plus Nef, Z-Lyte FRET kinase assay; at 20 µM; stronger effect = higher value;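 also: 0% = DMSO with Hck plus Nef and 100% = Hck alone without Nef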
Sequence (P08631 whole entry, looked up): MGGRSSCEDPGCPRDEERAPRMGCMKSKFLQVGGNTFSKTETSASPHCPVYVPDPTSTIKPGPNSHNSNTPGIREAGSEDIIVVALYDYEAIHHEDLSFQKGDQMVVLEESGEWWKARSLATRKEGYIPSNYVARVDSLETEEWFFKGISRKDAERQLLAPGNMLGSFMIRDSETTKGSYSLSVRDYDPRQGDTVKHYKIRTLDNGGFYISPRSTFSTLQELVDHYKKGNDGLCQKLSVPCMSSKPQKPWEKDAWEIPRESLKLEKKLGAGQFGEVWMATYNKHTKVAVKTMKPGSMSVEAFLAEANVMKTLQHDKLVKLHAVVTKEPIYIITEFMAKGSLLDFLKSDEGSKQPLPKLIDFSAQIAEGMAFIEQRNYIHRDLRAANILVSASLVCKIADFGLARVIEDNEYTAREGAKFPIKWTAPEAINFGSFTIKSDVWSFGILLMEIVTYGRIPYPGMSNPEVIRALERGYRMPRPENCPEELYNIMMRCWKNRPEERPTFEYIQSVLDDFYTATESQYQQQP

**Q.** Which inhibition does the source give for Cc1ccc(N2C(=O)CC(Nc3cccc4ccccc34)C2=O)cc1 (stereo not drawn) here?
**A.** 20.6%

**Q.** COc1ccc2oc(=O)c(C(=O)O)cc2c1 was tested. Which inhibition did it give?
**A.** -0.521%

**Q.** COc1cccc(C2Nc3cccc4cccc(c34)N2)c1 was tested. Which inhibition did it give?
**A.** 21.8%

**Q.** With O=C(N/N=C/c1ccc([N+](=O)[O-])o1)c1cccc(S(=O)(=O)N2CCOCC2)c1 as the compound, how does the inhibition read?
**A.** 18.1%

**Q.** Which inhibition does the source give for c1ccc(CSc2nnc(-c3ccco3)c(-c3ccco3)n2)cc1 here?
**A.** 61.4% (active)

**Q.** O=[N+]([O-])c1cccc(Nc2c3ccccc3nc3ccccc23)c1 was tested. Which inhibition did it give?
**A.** 64.5% (active)

**Q.** COc1ccc(Cl)cc1S(=O)(=O)N1CCC(O)(c2ccc(Cl)cc2)CC1 was tested. Which inhibition did it give?
**A.** 3.69%

**Q.** Cc1cccc2cc(CN(C(=O)c3cccs3)c3ccccc3)c(=O)[nH]c12 was tested. Which inhibition did it give?
**A.** 3.68%

**Q.** Which inhibition does the source give for Cc1c(Cc2ccccc2)c(=O)oc2cc(OCC(N)=O)ccc12 here?
**A.** 28.6%

**Q.** How did the inhibition turn out when CN(C)C(=S)Nc1ccc(Br)cc1Cl was run?
**A.** 14.6%

**Q.** For Cc1cc(-c2csc(N)n2)c(C)n1-c1ccccc1, which inhibition is on record?
**A.** 7.5%

**Q.** Which inhibition does the source give for O=C(OCC1O[C@@H](OC(=O)c2cc(O)c(O)c(O)c2)[C@@H](OC(=O)c2cc(O)c(O)c(O)c2)[C@@H](OC(=O)c2cc(O)c(O)c(O)c2)[C@@H]1OC(=O)c1cc(O)c(O)c(O)c1)c1cc(O)c(O)c(O)c1 (stereo partly drawn) here?
**A.** 97.6% (active)

**Q.** How did the inhibition turn out when C=C(C)COc1ccc(-c2n[nH]c(C)c2-c2ccccc2OC)c(O)c1 was run?
**A.** 12.1%

**Q.** For COc1cccc2c1OCC(C(=O)NCc1ccc(Cl)cc1Cl)=C2, which inhibition is on record?
**A.** 2.65%

**Q.** Which inhibition does the source give for N#C/C(=C/c1ccc(N2CCOCC2)o1)C(=O)N1CCOCC1 here?
**A.** 1.17%

**Q.** With O=S(=O)(Cc1ccccc1)c1nc2ccccc2n1Cc1ccccn1 as the compound, how does the inhibition read?
**A.** 5.67%

**Q.** With Cc1cc(C)c2c(n1)nn1c(-n3ccnc3)cc(C)nc21 as the compound, how does the inhibition read?
**A.** 5.47%

**Q.** For CCOC(=O)c1sc(-c2cccc([N+](=O)[O-])c2)cc1N, which inhibition is on record?
**A.** 22%

**Q.** O=[N+]([O-])c1cc(Cl)cc(/C=N/NC(=S)Nc2cc(S(=O)(=O)N3CCOCC3)ccc2Cl)c1O was tested. Which inhibition did it give?
**A.** 68.6% (active)

**Q.** Which inhibition does the source give for NC(=O)Nc1ccccc1C(=O)NCCc1ccccc1 here?
**A.** 1.58%

**Q.** How did the inhibition turn out when Cc1ccc(C(=O)CS(C)(=O)=O)cc1 was run?
**A.** 1.08%

**Q.** For CC1(C)CC(=O)C(C2c3ccccc3S(=O)(=O)c3ccccc32)C(=O)C1, which inhibition is on record?
**A.** 2.74%

**Q.** How did the inhibition turn out when O=c1cc(-c2ccccc2)[nH]c2cc(F)ccc12 was run?
**A.** 2.23%

**Q.** Which inhibition does the source give for O=C(COC(=O)CSc1nnc(-c2ccc(Cl)cc2)o1)Nc1cc(Cl)cc(Cl)c1 here?
**A.** 3.81%

**Q.** Which inhibition does the source give for O=C(N/N=C/c1ccc([N+](=O)[O-])cc1)C(=O)N1CCCC1 here?
**A.** 6.04%

**Q.** How did the inhibition turn out when CCOC(=O)/C(C#N)=C/c1cn(CCC(=O)O)nc1-c1ccc(Br)cc1 was run?
**A.** 20.2%

**Q.** For Cc1cccc(-n2c(SCC(N)=O)nc3c(c2=O)C2(CCCCC2)Cc2ccccc2-3)c1, which inhibition is on record?
**A.** 6.81%

**Q.** Which inhibition does the source give for O=C(NNC(=O)c1cccnc1)Nc1ccccc1 here?
**A.** -0.546%

**Q.** For CCOc1ccccc1C1C(C(=O)OC)=CN(C)C=C1C(=O)OC, which inhibition is on record?
**A.** 71.8% (active)

**Q.** Which inhibition does the source give for CCn1c(=N)c(S(=O)(=O)c2ccc(F)cc2)cc2c(=O)n3ccccc3nc21 here?
**A.** 11.1%

**Q.** CN(CC(=O)Nc1cccc(F)c1)CC(=O)Nc1cccc([N+](=O)[O-])c1 was tested. Which inhibition did it give?
**A.** 64.6% (active)

**Q.** For CCC(CC)C(=O)Nc1ccc(S(=O)(=O)Nc2nccs2)cc1, which inhibition is on record?
**A.** 15.9%

**Q.** With O=C1c2ccccc2NC(c2ccccc2O)N1NS(=O)(=O)c1ccccc1 (stereo not drawn) as the compound, how does the inhibition read?
**A.** 24.7%

**Q.** C=CCSc1nc(Cc2ccc(Cl)cc2)nc2ccccc12 was tested. Which inhibition did it give?
**A.** -0.392%

**Q.** With Cc1ccc(-c2nc(SCC(=O)Nc3ccccc3OC(F)F)c3c(C)c(C(=O)O)sc3n2)cc1 as the compound, how does the inhibition read?
**A.** 98.6% (active)

**Q.** Cc1ccc(CSCC(N)C(=O)O)cc1 (stereo not drawn) was tested. Which inhibition did it give?
**A.** 1.34%

**Q.** CC(=O)Oc1ccc2c(C)c(CC(C)O)c(=O)oc2c1 (stereo not drawn) was tested. Which inhibition did it give?
**A.** 81.8% (active)

**Q.** For FC(F)(F)c1ccc(CN2C[C@@H]3C(c4ccccc4)C4(c5ccccc5)CC3(C4)[C@H]2c2ccccc2)cc1 (stereo partly drawn), which inhibition is on record?
**A.** 17.4%

**Q.** How did the inhibition turn out when Cc1cc(/C=C2/C(=N)N3C(=NC2=O)SN=C3S(C)(=O)=O)c(C)n1-c1ccccc1 was run?
**A.** 0.408%

**Q.** C=CCn1c(N)c(S(=O)(=O)c2cccs2)c2nc3ccccc3nc21 was tested. Which inhibition did it give?
**A.** 21.6%

**Q.** With Cc1cc(OC(=O)c2ccccc2Cl)ccc1N1C(=O)CCC1=O as the compound, how does the inhibition read?
**A.** 52.4% (active)

**Q.** With Cc1ccc(-n2c(C)cc(/C=N/Nc3ccc([N+](=O)[O-])cn3)c2C)c(C)c1 as the compound, how does the inhibition read?
**A.** 0.189%

**Q.** How did the inhibition turn out when Cc1cc(C)cc(C(=O)NC(=S)Nc2ccc3[nH]c(=O)[nH]c3c2)c1 was run?
**A.** 2.61%

**Q.** For Cc1ccc(CSc2nnc(-c3cnccn3)n2C)cc1, which inhibition is on record?
**A.** 20.9%

**Q.** With CC(=O)Nc1cc2ccc(OC(C)=O)cc2oc1=O as the compound, how does the inhibition read?
**A.** 23.3%

**Q.** Which inhibition does the source give for CCOC(=O)c1cc2n(c1N)-c1ccccc1C2=O here?
**A.** -1.56%

**Q.** Cc1cccn2c(=O)c3cc(C#N)c(=NC(=O)c4cccnc4)n(CC4CCCO4)c3nc12 (stereo not drawn) was tested. Which inhibition did it give?
**A.** 35.1%

**Q.** For OC(c1nnc(-c2ccccc2)o1)c1cccs1 (stereo not drawn), which inhibition is on record?
**A.** 52.9% (active)
